# In a collection of fitness landscapes (doi:10.1126/science.1257360):
# Whole data set: some 140,000 sequences, median “enrichment ratio after two sorts for PhoP signalling” near 0, cut for the highest 2% near 11. For the sample, the highest values were picked, then their nearest neighbours and some sequences at random.
# B1: PhoQ; a variant is named by its letters at X, in order, P23837 (parent)
# chain: MKKLLRLFFPLSLRVRFLLATAAVVLVLSLAYGMVALIGYSVSFDKTTFRLLRGESNLFYTLAKWENNKLHVELPENIDKQSPTMTLIYDENGQLLWAQRDVPWLMKMIQPDWLKSNGFHEIEADVNDTSLLLSGDHSIQQQLQEVREDDDDAEMTHSVAVNVYPATSRMPKLTIVVVDTIPVELKSSYMVWSWFIYVLSANLLLVIPLLWVAAWWSLRPIEALAKEVRELEEHNRELLNPATTRELTSLVRNLNRLLKSERERYDKYRTTLTDLTHSLKTPLXXLQXXLRSLRSEKMSVSDAEPVMLEQISRISQQIGYYLHRASMRGGTLLSRELHPVAPLLDNLTSALNKVYQRKGVNISLDISPEISFVGEQNDFVEVMGNVLDNACKYCLEFVEISARQTDEHLYIVVEDDGPGIPLSKREVIFDRGQRVDTLRPGQGVGLAVAREITEQYEGKIVAGESMLGGARMEVIFGRQHSAPKDE
# Variants of: B1
# Assay: enrichment ratio after two sorts for PhoP signalling (ratio (wild type AVST 3.29)); higher = more functional
# Conditions: with PhoP (E. coli)
row,Variant,enrichment ratio
1,SNCL,14.4
2,SRNN,≤ 0.25
3,HEMN,≤ 0.25
4,SNQN,≤ 0.25
5,SPVN,≤ 0.25
6,SLNN,≤ 0.25
7,TFHC,≤ 0.25
8,NQTW,≤ 0.25
9,ARRF,≤ 0.25
10,VRLN,≤ 0.25
11,GQCL,7.51
12,SQVN,20.3
13,SLVY,≤ 0.25
14,SQCL,12.1
15,SRCL,6.4
16,SLVN,1.02
17,SNSL,16.8
18,SQVY,14.2
19,SPVY,≤ 0.25
20,SQSL,9.58
21,NQVN,≤ 0.25
22,SRSL,≤ 0.25
23,GRRN,≤ 0.25
24,QVFR,≤ 0.25
25,QFNA,≤ 0.25
26,FSTQ,≤ 0.25

row,Variant,enrichment ratio
1,NDYC,≤ 0.25
2,PTST,≤ 0.25
3,QIDF,≤ 0.25
4,NSVL,≤ 0.25
5,LHGW,≤ 0.25
6,NGIL,≤ 0.25
7,LHHH,≤ 0.25
8,ELYP,≤ 0.25
9,SNEL,≤ 0.25
10,LNSL,≤ 0.25
11,TNSL,12.2
12,MEVN,17.3
13,MNSL,4.59
14,WRMN,≤ 0.25
15,WNMN,12
16,MKVN,≤ 0.25
17,WNNL,≤ 0.25
18,SNRL,≤ 0.25
19,QEVN,≤ 0.25
20,SNNL,13.1
21,GPCQ,≤ 0.25
22,HTRL,≤ 0.25
23,WHQP,≤ 0.25
24,WEDV,≤ 0.25
25,HDYF,≤ 0.25
26,AHNC,≤ 0.25

row,Variant,enrichment ratio
1,WAWV,≤ 0.25
2,PHYI,≤ 0.25
3,WFSM,≤ 0.25
4,RGSM,≤ 0.25
5,CFSM,18.5
6,TGSM,23.5
7,CVSM,≤ 0.25
8,GGSM,7.14
9,KTCN,≤ 0.25
10,HRWF,≤ 0.25
11,DYHL,≤ 0.25
12,MICN,31.9
13,MIWN,≤ 0.25
14,MFCN,≤ 0.25
15,MILN,17.5
16,MINL,≤ 0.25
17,MICI,0.945
18,MIRW,≤ 0.25
19,SSFG,≤ 0.25
20,ACWI,≤ 0.25
21,ACVL,5.91
22,ACWL,≤ 0.25
23,ACIV,0.927
24,AILK,2.69
25,ACHK,≤ 0.25
26,ACLT,11.7

row,Variant,enrichment ratio
1,ACLV,16
2,ACLL,13.3
3,ACVT,1.11
4,ACNT,≤ 0.25
5,ACLK,13.7
6,FPKK,≤ 0.25
7,KLEK,≤ 0.25
8,STHN,≤ 0.25
9,CFKF,≤ 0.25
10,MMGD,≤ 0.25
11,TVTR,2.26
12,TRGD,≤ 0.25
13,QIWC,≤ 0.25
14,KYLR,≤ 0.25
15,TGGL,3.52
16,YWNM,≤ 0.25
17,YRPI,≤ 0.25
18,ACLC,12.2
19,AKCN,5.46
20,ACNS,≤ 0.25
21,ACIC,9.45
22,ACLN,13.6
23,ACCN,12.1
24,ACLI,5.06
25,ACLS,6.09
26,KCCN,≤ 0.25

row,Variant,enrichment ratio
1,ACLA,11.6
2,ACDS,0.253
3,ACYM,0.253
4,KVRT,≤ 0.25
5,AYPT,≤ 0.25
6,QIHR,≤ 0.25
7,QDCY,≤ 0.25
8,AARG,≤ 0.25
9,DLGS,≤ 0.25
10,VYSL,≤ 0.25
11,PPRP,≤ 0.25
12,PSLE,≤ 0.25
13,QMSW,≤ 0.25
14,ACGY,≤ 0.25
15,ACLY,15.2
16,ACNY,0.855
17,WFSN,≤ 0.25
18,ISKP,≤ 0.25
19,LFTC,≤ 0.25
20,AKVG,≤ 0.25
21,KKVC,≤ 0.25
22,WIVC,≤ 0.25
23,AIVG,7.78
24,AIVC,19.1
25,AKVC,15.3
26,VMGF,≤ 0.25

row,Variant,enrichment ratio
1,LCWG,≤ 0.25
2,FSMS,1.68
3,FSQV,≤ 0.25
4,KSMS,≤ 0.25
5,KSQV,≤ 0.25
6,TSMD,10.7
7,TSWG,16.6
8,TSMG,13
9,TSMS,26.4
10,TSQV,12.2
11,KSMG,≤ 0.25
12,MMWG,≤ 0.25
13,EDGN,≤ 0.25
14,WMLF,≤ 0.25
15,DHGA,≤ 0.25
16,GPST,≤ 0.25
17,FTYH,≤ 0.25
18,IRVV,≤ 0.25
19,DYPQ,≤ 0.25
20,EQAY,≤ 0.25
21,NSWL,1.26
22,WSSA,≤ 0.25
23,FRMR,≤ 0.25
